Assay results as given in PubChem BioAssay AID651597 (National Center for Advancing Translational Sciences (NCATS), 2012).
In all, about 1,100 compounds went through this assay and about 390 (35%) were called active. Another 30% or so got no clear call; they are omitted. This is one part of the list. Values without a mark were called inactive. Calls follow the shape of the dose curve; as a rule, active = well fitted inhibition curve with a large enough effect; inconclusive = small, poorly fitted or top-dose-only effect; inactive = flat fitted curve, though single readings scatter.

molecular target: Luciferin 4-monooxygenase (Photinus pyralis) (UniProt P08659); assay: qHTS of Nrf2 Activators: Hit Validation in Secondary FLuc Assay; settings: firefly luciferase inhibition counter-screen, luminescence; series mostly up to 57.5 µM; activity, negative = inhibition: at the top concentration; also: nearly all actives have a fitted effect of over 65% in size
In short: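 Purified firefly luciferase is tested for inhibition by compounds in the presence of its substrates, ATP and D-luciferin, each at Km. Inhibition marks likely false positives arising from reporter-enzyme stabilization.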
% is scaled to controls: 0 for no effect and ±100 for the full control effect; potency is read from the fitted curve at half-maximal effect.

| Structure (SMILES) | activity, negative = inhibition [%] | Potency |
| --- | --- | --- |
| CCCNc1ccc(-c2nc(-c3ccco3)no2)cc1[N+](=O)[O-] | – | 0.169 µM (active) |
| O=[N+]([O-])c1cccc(-c2nc(-c3ccccn3)no2)c1 | – | 1.9 µM (active) |
| NC(=O)c1c(NC(=O)c2ccco2)sc2c1CCC2 | – | 2.13 µM (active) |
| Cc1cccc2nc3c(nc12)-c1ccccc1C3=O | -28.5 | – |
| COc1ccc(OC)c(/C=C2\SC(=S)N(Cc3cccnc3)C2=O)c1 | -23.6 | – |
| Clc1ccc(-c2nnc(-c3cccc4ccccc34)o2)cc1 | – | 1.35 µM (active) |
| Cc1nc([N+](=O)[O-])c(Br)n1Cc1ccccc1 | 2.06 | – |
| Clc1ccc(/C=N/Nc2nnc(Cl)c3ccccc23)cc1 | – | 0.338 µM (active) |
| O=[N+]([O-])c1cnc(Nc2ccc(Cl)cn2)c([N+](=O)[O-])c1 | 1.13 | – |
| O=C(c1ccc([N+](=O)[O-])o1)N1CCN(c2nc3c(Cl)cccc3s2)CC1 | -26 | – |
| N#Cc1c(NC(=O)c2ccc([N+](=O)[O-])o2)sc2c1CCC2 | – | 1.69 µM (active) |
| CCC/C(=N\NC(=O)c1ccco1)c1ccc(Cl)s1 | -0.842 | – |
| Cc1nn(-c2cccc(C(F)(F)F)c2)c(=O)c2ccccc12 | -29.2 | – |
| C/C(=N\NC(=O)c1c[nH]c2ccccc12)c1ccco1 | – | 7.57 µM (active) |
| Cc1nc2ccccc2c(=O)n1NCc1cc(Br)cs1 | -27.8 | – |
| C#CCSc1nnc(-c2sc3ccccc3c2Cl)o1 | – | 2.39 µM (active) |
| O/N=C/c1ccc2cccc(OCc3ccccc3)c2n1 | -3.72 | – |
| Cc1cc(C)c(C#N)c(SCC(=O)c2cccs2)n1 | – | 12 µM (active) |
| O=C(Nc1cc(Cl)ccc1-n1cncn1)c1ccco1 | -2.78 | – |

| Structure (SMILES) | activity, negative = inhibition [%] | Potency |
| --- | --- | --- |
| O=C(N/N=C/C=C/c1ccco1)c1cccc([N+](=O)[O-])c1 | -19.3 | – |
| CSc1ccccc1NC(=O)c1cc(-c2cccs2)on1 | – | 3.38 µM (active) |
| O=C(Nc1c(Br)cc2c(c1Br)Cc1ccccc1-2)C(F)(F)F | -22.6 | – |
| COc1ccc(S(=O)(=O)NCCc2csc3nc(-c4ccc(Cl)cc4)nn23)cc1C | -6.04 | – |
| N#C/C(=C\C=C\c1ccccc1)C(=O)NCc1cccnc1 | -7.08 | – |
| Cc1ccc(CNC(=O)c2sccc2-n2cccc2)cc1 | -11.8 | – |
| COCCn1c(=NC(=O)c2cc(Cl)sc2Cl)sc2cc(S(N)(=O)=O)ccc21 | – | 15.1 µM (active) |
| Brc1cc(Cc2nnc(-c3ccccc3)o2)c(Br)s1 | -2.05 | – |
| Cc1csc(NC(=O)/C=C/c2ccco2)n1 | – | 3.01 µM (active) |
| O=C(Nc1cccc([N+](=O)[O-])c1)c1[nH]ncc1Cl | – | 9.53 µM (active) |
| O=C(CSc1nccc(-c2cccs2)n1)Nc1ccc(F)c(Cl)c1 | 0.686 | – |
| Cc1ccc2cccnc2c1NC(=S)NC(=O)c1ccccc1 | – | 15.1 µM (active) |
| Cc1cc(C)c2oc(-c3ccc(C)c(NC(=O)/C=C/c4ccco4)c3)nc2c1 | – | 2.39 µM (active) |
| COC(=O)c1ccc2nc(-c3ccco3)c(Cc3ccccc3)n2c1 | – | 3.38 µM (active) |
| Clc1ccc(C=Cc2ccccn2)c(Cl)c1 | – | 0.338 µM (active) |
| COc1ccc(C2NC(=S)NC3=C2CCCC3=C2SCCS2)cc1 (configuration not stated) | -29.4 | – |
| Cc1ccc(NC(=O)CC2S/C(=N/N=C/c3ccco3)NC2=O)cc1Cl (configuration not stated) | -8.08 | – |
| CC1(C)CC[C@]2(C(=O)n3ccnc3)CC[C@]3(C)[C@H](C(=O)C=C4[C@@]5(C)C=C(C#N)C(=O)C(C)(C)[C@@H]5CC[C@]43C)[C@@H]2C1 | – | 0.478 µM (active) |
| O=C(Nc1cc(-c2nc3cc(Cl)ccc3o2)ccc1Cl)c1ccco1 | – | 6.01 µM (active) |

| Structure (SMILES) | activity, negative = inhibition [%] | Potency |
| --- | --- | --- |
| CNC(=O)C1CCN(S(=O)(=O)c2c(C)noc2/C=C/c2ccccc2F)CC1 | 3.63 | – |
| O=c1oc2ccccc2nc1/C=C(\O)c1ccc(Br)cc1 | – | 6.01 µM (active) |
| COc1ccc(Cl)cc1NC(=O)c1cc(-c2ccccc2O)n[nH]1 | -23.7 | – |
| COc1ccc2[nH]c3c(NCc4ccco4)ncnc3c2c1 | – | 4.78 µM (active) |
| O=C(Nc1nc2ccccc2[nH]1)c1ccc(Cl)c([N+](=O)[O-])c1 | – | 2.69 µM (active) |
| COc1ccc(Br)cc1/C=N/Nc1ccccn1 | -22.8 | – |
| CCN1C(=O)/C(=C\c2ccco2)C(C(=O)OC)=C1C | -1.69 | – |
| COc1ccc(NC(=O)CSc2ccc(-c3ccco3)nn2)c(OC)c1 | – | 3.38 µM (active) |
| Cc1cc(C)c(-n2c(SCCS(=O)(=O)c3ccc(F)cc3)n[nH]c2=O)c(C)c1 | 3.41 | – |
| Oc1ccc(NCc2cccc(OCc3ccc(F)cc3)c2)cc1 | – | 3.38 µM (active) |
| O=C(COc1cccnc1[N+](=O)[O-])Nc1cccc2ccccc12 | 2.44 | – |
| C#CCSc1nc(-c2cccs2)ccc1C#N | -22.8 | – |
| COc1ccc(Cl)cc1C(=O)O/N=C(\N)c1ccccn1 | – | 10.7 µM (active) |
| S=c1[nH]nc(-c2ccco2)n1/N=C/c1ccccc1 | -27.4 | – |
| C(=N\Nc1nc2ccccc2[nH]1)/c1c[nH]c2ccccc12 | – | 1.35 µM (active) |
| O=C(CCN1C(=O)c2cccc3cccc(c23)C1=O)Nc1ccon1 | -23.6 | – |
| COc1ccccc1NC(=O)c1nc(S(=O)(=O)Cc2ccccc2)ncc1Cl | – | 2.69 µM (active) |
| CC(C)N(C(=O)COC(=O)c1ccccc1C(=O)c1ccc(Cl)c([N+](=O)[O-])c1)C(C)C | – | inactive |
| O=S1(=O)C=C(Sc2nc3cc(Cl)ccc3o2)c2ccccc21 | – | 0.849 µM (active) |
